From PubChem BioAssay
Values joined by “and” are separate entries in the source; they are usually repeats but may differ in a detail not shown here. Equal entries are not always repeated. Active and inactive are the calls of the source.

Legend:
[1] = compound effects on lung adenocarcinoma cell viability – A549, calcein-AM fluorescence, 48 h, basal, profiling panel (AID 1162); conditions: higher = more signal
[2] = compound effects on differentiated 3T3-L1 adipocyte viability – cell-based, 3T3-L1 adipocytes, calcein-AM fluorescence, 48 h, basal, profiling panel (AID 1163); conditions: 3T3-L1 adipocytes viability, higher = more signal
[3] = compound effects on hepatocellular carcinoma cell viability – HepG2, calcein-AM fluorescence, 48 h, basal, profiling panel (AID 1164); conditions: higher = more signal
[4] = compound effects on multiple myeloma cell viability – MM1S, calcein-AM fluorescence, 48 h, basal, profiling panel (AID 1165); conditions: higher = more signal
[5] = calcein-AM signal in unstimulated myeloma cells – cell-based, calcein-AM fluorescence, 48 h, PK04 Diversity Set, profiling panel (AID 1166); conditions: RPMI8226 myeloma viability, higher = more signal;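 also: cells grown under basal conditions without added stimulus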
[6] = JC-1 mitochondrial signal, unstimulated HepG2 cells – cell-based, JC-1 fluorescence, 24 h, 100 nL compound, profiling panel (AID 1167); conditions: HepG2 mitochondrial potential, higher = more signal
[7] = JC-1 mitochondrial signal, unstimulated adipocytes – cell-based, JC-1 fluorescence, 3T3-L1 adipocytes, 24 h, 100 nL compound, profiling panel (AID 1168); conditions: JC-1 mitochondrial fluorescence, higher = more signal, called active from +8 up or from −8 down
[8] = JC-1 mitochondrial signal, unstimulated myeloma cells – cell-based, JC-1 fluorescence, RPMI8226, 24 h, 100 nL compound, profiling panel (AID 1169); conditions: JC-1 mitochondrial potential fluorescence, higher = more signal
[9] = JC-1 mitochondrial signal, unstimulated MM1S myeloma – cell-based, JC-1 fluorescence, 24 h, 100 nL compound, profiling panel (AID 1170); conditions: MM1S mitochondrial potential, higher = more signal
[10] = resazurin metabolic signal in A549 cells – cell-based, resazurin fluorescence, 24 h, PK04 Diversity Set, profiling panel (AID 1171); conditions: A549 viability, higher = more signal, called active from +8 up or from −8 down
Also: test concentration not given here.

| SMILES | z-score [1] | z-score [2] | z-score [3] | z-score [4] | z-score [5] | z-score [6] | z-score [7] | z-score [8] | z-score [9] | z-score [10] |
| --- | --- | --- | --- | --- | --- | --- | --- | --- | --- | --- |
| C=CCN(CCCCC)C(=O)C1N(CCOCCO)C(=O)C2C(C(=O)O)C3C=CC21O3 (stereo not given) | -0.178 and -0.126 | 0.21 and -0.603 | -0.499 and -0.87 | 0.226 and 1.03 | -0.361 and 0.133 | -0.562 and -0.928 | -0.279 (inactive) and -0.227 (inactive) | 0.252 and 0.715 | 0.377 and 0.103 | -0.529 (inactive) and -1.03 (inactive) |
| C=CCN(C(=O)C1N(CCCCCCO)C(=O)C2C(C(=O)O)C3C=CC21O3)C(C)(C)C (stereo not given) | 0.698 and -0.443 | -0.356 and -0.171 | 0.159 and 0.187 | 0.576 and 0.13 | -0.566 and -0.866 | -0.872 and -0.997 | -0.373 (inactive) and 0.302 (inactive) | 0.186 and 0.699 | 1.29 and 0.193 | -0.0791 (inactive) and -0.385 (inactive) |
| O=C1NC(=O)C2C1C=CC(C(O)c1ccc([N+](=O)[O-])cc1)N2Nc1ccc(Cl)cc1Cl (stereo not given) | 0.953 and 1.59 | 0.0938 and 0.263 | 0.949 and 1.79 | -0.251 and 0.596 | -0.194 and 0.932 | -0.115 and -0.654 | -0.833 (inactive) and -0.57 (inactive) | -0.314 and -0.905 | 0.319 and 2.28 | 0.303 (inactive) and 0.766 (inactive) |
| COC(=O)C1=C(C)N(Cc2ccccc2)[C@]23O[C@](C(=O)OC)(C(=O)N2[C@@H]1c1ccccc1)[C@@H](C(=O)OC)[C@H]3C(=O)OC | 1.59 and 1.67 | -0.0502 and -0.386 | 0.209 and 1.32 | 0.185 and 0.568 | 0.248 and 0.636 | 0.345 and 0.106 | 0.225 (inactive) and 1.49 (inactive) | -0.866 and 0.532 | -0.142 and -0.237 | 0.415 (inactive) and -0.804 (inactive) |
| CC(C)CCN1CCc2nc(-c3ccccc3)c3c(c2C1)CO[C@@H](C)C3 | -0.0742 | -0.626 | 1.15 | -1.18 | 0.0677 | 0.361 | -0.395 (inactive) | -0.173 | 0.324 | -0.191 (inactive) |
| C=CCN(C(=O)C(c1cccs1)N(C(=O)/C=C\C(=O)O)c1c(Cl)cccc1CO)C(C)(C)C (stereo not given) | 0.422 and -0.237 | 0.0699 and -0.221 | -0.0685 and 0.369 | 0.221 and 0.0812 | -0.511 and -0.202 | -0.99 and -0.519 | 0.563 (inactive) and 0.497 (inactive) | -0.639 and -0.0626 | 0.923 and 0.231 | -0.493 (inactive) and -0.643 (inactive) |
| COC(=O)[C@@]1(Cc2ccc(OC)cc2)[C@H]2c3cc(C(=O)N(C)C)n(Cc4ccc(O)c(OC)c4)c3C[C@H]2CN1C(=O)c1ccccc1 | -0.352 and 0.46 | 0.865 and 0.215 | -0.0117 and 0.763 | 0.0138 and -1.26 | -0.475 and -2.77 | 2.46 and 2.03 | -0.0971 (inactive) and 0.395 (inactive) | 0.178 and -0.792 | -0.74 and -1.95 | 1.06 (inactive) and -1.21 (inactive) |
| C=C[C@@H](C)[C@@H](O)c1ccc(O)c2ccccc12 | 0.799 and -0.778 | -0.468 and 0.56 | -0.165 and -1.36 | -2.83 and -2.76 | -1.07 and -1.45 | -2.11 and -2.44 | -0.672 (inactive) and -0.253 (inactive) | -0.994 and -0.39 | -1.51 and -1.39 | -0.852 (inactive) and -0.3 (inactive) |
| O=C1C[C@]2(c3ccc([N+](=O)[O-])cc3)C(=O)N(Cc3ccccc3)c3cc(CO)ccc3[C@H]2N1C1CCCCC1 | -0.8 and 0.627 | 0.43 and 1.53 | -1.3 and 0.0974 | -0.514 and -2.14 | -0.684 and -2.65 | -0.236 and 0.352 | -0.0101 (inactive) and -0.0655 (inactive) | -0.469 and -0.544 | -0.152 and -0.189 | 0.466 (inactive) and -0.352 (inactive) |
| C=C[C@H](OC)[C@@H](O)c1ccc(OCCO)cc1 | -0.057 and 1.18 | -0.367 and 0.0113 | -0.485 and 0.98 | -0.457 and 1.61 | -0.179 and 0.542 | -0.899 and 1.11 | -0.433 (inactive) and -0.178 (inactive) | -0.0855 and -0.21 | 0.412 and 1.06 | -0.555 (inactive) and -0.0644 (inactive) |
| C[N+](C)(C)CCCCCCNC(=O)[C@H]1C[C@H]2C(=O)N[C@@H](CCCC[N+](C)(C)C)C(=O)N2[C@H]1c1cccc(OCCO)c1 | 0.47 and -0.453 | -0.32 and -0.34 | 0.427 and -0.245 | 0.0606 and -0.353 | 0.366 and 0.635 | -0.112 and -1.53 | 0.418 (inactive) and 0.566 (inactive) | -0.192 and 0.231 | -0.644 and -0.272 | -0.154 (inactive) and -0.311 (inactive) |
| CO[C@H]1COC(=O)CC=C[C@@H](C)COC(=O)[C@@H](OCc2ccccc2)C=C[C@@H]1C | 0.497 | 0.146 | 0.835 | 0.301 | 0.608 | 0.952 | -0.0508 (inactive) | -0.442 | -0.414 | -0.34 (inactive) |
| CCCC[C@@H]1CN2[C@@H](CC[C@@H](C)[C@@H]2c2ccc(Br)cc2)C(=O)O1 | 0.761 and 1.06 | -0.857 and -0.567 | 0.537 and -0.336 | -1.1 and 0.516 | 0.309 and -0.616 | -0.48 and 0.127 | -0.136 (inactive) and -1.09 (inactive) | 0.266 and -0.0989 | 0.0213 and -0.396 | -0.335 (inactive) and -0.178 (inactive) |
| COC(=O)C1=C(C)N(Cc2ccccc2)C2=C3C(=O)N(C)C(=O)[C@@H]3[C@@](O)(C(=O)OC)C(=O)N2[C@@H]1c1ccccc1 | 0.77 and 0.914 | -0.159 and 0.143 | 0.215 and 1.05 | -0.607 and -0.213 | 0.0606 and 0.359 | 0.981 and 0.11 | -0.531 (inactive) and 0.96 (inactive) | 0.134 and -0.542 | 0.739 and 0.467 | 1.18 (inactive) and -1.08 (inactive) |
